# Screens deposited in PubChem BioAssay by National Center for Advancing Translational Sciences (NCATS).
# This is a sample that favours compounds with a hit; in the whole collection about 8% have one here.
# HT1080-NT tox – kills 2HG-producing HT-1080-NT fibrosarcoma cells; HT-1080-NT fibrosarcoma viability, CellTiter-Glo ATP luminescence, 48 h; Potency, µM (highest dose often 46.1 µM), inactives show top-dose activity, negative = less viability, usual class: cytotoxic; hit rate 1.6% among 360,000; AID 686970;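 further: NT is the 2HG producing partner of a matched IDH1 knockdown line; 0% = DMSO-treated cells and -100% = media-only wells without cells; nearly all actives have a fitted effect of over 55% in size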
#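 Fibrosarcoma NT cells, 750 per well in 5% FBS RPMI, were exposed to compound for 48 hours. Viability: CellTiter-Glo luminescence.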
# KB-V1 MDR tox – KB-V1 MDR subline cytotoxicity | hit rate 3.4% among 400,000 | KB-V1 MDR cells viability, CellTiter-Glo, 72 h | Potency, µM (titrated, usually from 46.1 µM), usual class: cytotoxic; further: on the % scale 0 is the no-effect control and ±100 the full control effect; nearly all actives have a fitted effect of over 60% in size
#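 KB-V1, DMEM (no phenol red) + 10% FBS; cpd pin-transferred, titration series; 72 h, 37 degrees C; CellTiter-Glo, luminescence. Data normalized, curve-fit.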
# HT1080 IDH1KD tx – kills HT-1080 cells with IDH1 knockdown. HT-1080 IDH1 knockdown viability, ATP luminescence, 48 h. Potency, µM (top dose mostly 46.1 µM), for the others: at the top dose activity, negative = toxicity, most hits filed as cytotoxic. hit rate 2% among 360,000;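 further: 0% = DMSO wells and -100% = cell-free medium wells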
#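 Using the IDH1-knockdown HT-1080 line run in the same batch and compound series as the NT line, viability after 48 h at 37 °C was determined by CellTiter-Glo luminescence and expressed as % activity.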
# KB-3-1 tox – KB-3-1 parental cell cytotoxicity. KB-3-1 viability, CellTiter-Glo ATP luminescence, 72 h. AID 1347075. Potency, µM (highest dose often 46.1 µM), most hits filed as cytotoxic. hit rate 1.4% among 400,000; further: on the % scale 0 is the no-effect control and ±100 the full control effect; nearly all actives have a fitted effect of over 60% in size
#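 Cells are dispensed, compounds pinned in, plates held at 37 °C for 72 h, then CellTiter-Glo is added and luminescence read after 10 minutes. Cell line: parental KB-3-1 in phenol-red-free DMEM, 10% FBS.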
# SW480 rereplic – DNA re-replication induction in SW480 cells; SW480 DNA re-replication, Hoechst DNA content imaging, 48 h; Potency, µM (titrated, usually from 46.1 µM), for inactives: top-dose re-replication activation, most hits filed as activators; hit rate 1.8% among 340,000; further: % of control where 0% means no effect; nearly all actives have a fitted effect of over 55% in size
#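 Hoechst fluorescence of nuclei (405 nm excitation, 500-530 nm emission) measured by plate-scanning imager after 48 hr compound exposure at 37 C; re-replication scored as increased number of nuclei with elevated intensity.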
# MCF10A rerep – DNA re-replication induction in MCF 10a cells | MCF 10A DNA re-replication, Hoechst nuclear intensity, 48 h | Potency, µM (highest dose often 46.1 µM), for inactives: at the top dose activity, positive = re-replication, hits mostly activators | hit rate 2.9% among 350,000 | AID 624296; further: % of control where 0% means no effect; nearly all actives have a fitted effect of over 50% in size
# * marks the source's active call; other numbers are inactive results; i = inactive; ? = inconclusive; . = no result shown. The call rests on the fitted dose curve; in most records, active means well fitted curve in the direction sought with a large enough effect; inconclusive means small, poorly fitted or top-dose-only effect, or another doubt; inactive means no such curve, though single readings can be large; an effect the other way counts as inactive or inconclusive. Potency means the concentration at half of the fitted maximal effect.
SMILES,HT1080-NT tox,KB-V1 MDR tox,HT1080 IDH1KD tx,KB-3-1 tox,SW480 rereplic,MCF10A rerep
COc1ccc(-c2csc(N(CC(C)C)C(=O)c3ccco3)n2)cc1,-13%,i,-27%,i,?,18µM*
CC(C)OCCCN1C(=O)c2[nH]nc(-c3ccccc3O)c2C1c1cccc(Cl)c1 (stereo unspecified),?,16µM*,?,?,?,?
O=C(NCc1noc2ccccc12)N1CCN(c2ccccc2F)CC1,.,i,.,i,.,.
COc1ccc(OC)c(S(=O)(=O)N2CCCCC2C(=O)N2CCN(c3ccccn3)CC2)c1 (stereo unspecified),2%,9.2µM*,15%,i,?,-22%
CCN1C(=O)C(CC(=O)Nc2cccc(C(C)=O)c2)S/C1=N\c1ccccn1 (stereo unspecified),-6%,i,-2%,i,17%,4%
COc1ccc(CN2C(=O)CCC2(C)C(=O)NC2CCCCCC2)cc1 (stereo unspecified),1%,15µM*,7%,i,-3%,17%
CC(C)(C)c1ccc(C(=O)C[n+]2ccc(Cl)c3ccc(Cl)cc32)cc1,.,?,.,0.26µM*,.,.
COc1ccc(NC(=O)Nc2ccc3c(c2)CCC3)cc1OC,5%,i,8%,i,2%,2%
COc1ccc(CNC(=O)c2cccc(N3CCCC3=O)c2)cc1,8%,i,9%,i,-5%,5%
O=Cc1cc2cc3c(cc2nc1Cl)OCCO3,7%,i,-2%,i,-6%,-4%
Cc1n[nH]c(C)c1NC(=O)c1cc([N+](=O)[O-])ccc1Cl,2%,i,4%,?,4%,2%
CCCS(=O)(=O)c1nc(S(=O)(=O)c2ccc(C)cc2)c(N(C)Cc2ccccc2)s1,.,i,.,i,.,.
Cc1cc(C(=O)N2CCN(c3cccc(Cl)c3)CC2)c(C)o1,?,i,16µM*,23µM*,?,?
CCSc1nnc(NC(=O)[C@@H](NC(=O)c2cccc(C)c2)C(C)C)s1,-4%,8.2µM*,8%,i,13%,?
COc1cccc(CN(C)C(=O)c2cc(S(=O)(=O)NCc3ccccc3)ccc2C)c1OC,3%,18µM*,-2%,i,-7%,2%
Cc1ccc2nc(SCc3ccc([N+](=O)[O-])cc3)[nH]c2c1,?,16µM*,?,?,0%,27%
Cc1cc(C(=O)CSc2nnnn2-c2ccccc2)c(C)n1-c1ccc2c(c1)OCO2,-10%,7.3µM*,-20%,?,?,?
O=C(COC(=O)Cc1ccc(F)cc1)NCc1ccco1,2%,i,8%,i,12µM*,3%
CC1CCN(Cc2nnnn2CCCC(=O)NC(c2ccccn2)C(F)(F)F)CC1 (stereo unspecified),8%,?,2%,i,3%,21µM*
COc1cc(NC(=O)COC(=O)CC2CC3CCC2C3)cc(OC)c1 (stereo unspecified),0%,i,-2%,i,-10%,1%
COc1cc2c(cc1OC)CN(c1nc(CN3CCCCC3)nc3sc4c(c13)CCCC4)CC2,5%,i,2%,i,?,?
CCOC(=O)Cc1csc(NC(=O)CSc2nnc(-n3nc(C)cc3C)c3ccccc23)n1,-14%,21µM*,-3%,i,-1%,19%
CC1=C(C(N)=O)C(c2ccc(F)cc2)n2nc(-c3ccccc3Cl)nc2N1 (stereo unspecified),.,?,.,i,.,.
O=C(Nc1cccc(-c2nc3cc(Cl)ccc3o2)c1)c1ccc(F)cc1,.,i,.,i,.,.
CC[C@@H]1CCCCc2ccccc2[C@@H](C(=O)C[C@@H](O)CC(C)=O)OC1=O,16%,i,10%,i,-35%,-37%
SMILES,HT1080-NT tox,KB-V1 MDR tox,HT1080 IDH1KD tx,KB-3-1 tox,SW480 rereplic,MCF10A rerep
CCOC(CCn1c(SCc2cccc([N+](=O)[O-])c2)nc2ccccc2c1=O)OCC,?,i,-28%,i,6%,15%
COc1cc(CCC(=O)Nc2nnc(-c3cccnc3)s2)cc(OC)c1OC,2%,i,17%,i,-49%,?
C/C(=N\NC(=O)c1ccc(Cl)cc1)c1ccccn1,?,?,?,?,?,3.7µM*
CCC(c1nnnn1-c1c(C)cccc1C)N1CCN(C/C=C/c2ccccc2)CC1 (stereo unspecified),18µM*,?,?,?,.,.
COc1cnc(-c2ccccn2)nc1Sc1ccc(F)cc1,21µM*,i,-25%,i,-37%,2%
Cc1cc2ccccc2n1-c1ccc(C(=O)N2CCCCC2)s1,.,i,.,i,.,.
O=S(=O)(c1ccc(OC(F)(F)F)cc1)N1CCN(c2nc(-c3cccs3)nc3ccccc23)CC1,.,i,.,i,.,.
CCCCn1c(CNC(=O)c2cccs2)nc2ccccc21,8%,?,-7%,?,-3%,3%
Cc1cc(C)c(OCC(=O)Nc2ccc(S(=O)(=O)N3CCCC3)cc2)c(C)c1,?,?,-23%,?,?,?
COc1cc(/C=C/c2nc3ccccc3c(=O)[nH]2)ccc1OC(F)F,6%,i,-3%,i,0%,-1%
C=C(C)CCC1(C)NC(=O)N(c2ccccc2)N1 (stereo unspecified),9.2µM*,i,15µM*,i,-33%,?
CCC(=O)NC(c1cccc([N+](=O)[O-])c1)c1c(O)ccc2ccccc12 (stereo unspecified),-12%,i,0%,i,5%,4%
COc1cc(/C=C(\C#N)c2nc3ccccc3[nH]2)ccc1OCc1ccccc1F,.,i,.,i,.,.
Oc1ccccc1C(=S)N1CCN(c2cccc(Cl)c2)CC1,-12%,i,-18%,i,-1%,7%
CCCc1nn(C)c(C(=O)Nc2cccc(CC)c2)c1Cl,-2%,18µM*,-14%,i,-12%,?
O=C(/C=C/c1ccc(Br)cc1)NC(=S)NNC(=O)c1ccco1,16µM*,i,15µM*,i,?,?
